# Test results published in PubChem BioAssay (NCATS).
# Inconclusive results are not listed. A call without a number means that no potency is given here. Activity calls are given as the source filed them. Unless noted, calls come from the whole dose curve; as a rule, active = well fitted inhibition curve with a large enough effect; inconclusive = small, poorly fitted or top-dose-only effect; inactive = no such curve, though single readings can be large or run the other way.
# Experiment: Primary qHTS for small molecule stabilizers of the endoplasmic reticulum resident proteome: Secreted ER Calcium Modulated Protein (SERCaMP) assay (AID 1508630)
# Conditions: SH-SY5Y GLuc-SERCaMP (Gaussia luciferase released on ER calcium loss) secretion, thapsigargin, luminescence; series mostly up to 38.4 µM
# Outline: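 The SH-SY5Y reporter protocol was run at 3 concentrations up to 38.3 uM (primary) or 11 concentrations (follow-up): 16 h compound, 100 nM thapsigargin for 4 h, then extracellular luciferase luminescence.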
row,Structure (SMILES),Potency
1,OC1(c2ccc(Cl)c(C(F)(F)F)c2)CCN(CCCC(c2ccc(F)cc2)c2ccc(F)cc2)CC1,inactive
2,CCCC(=O)O[C@]1(C(=O)CC)CC[C@H]2[C@@H]3CCC4=CC(=O)CC[C@]4(C)[C@H]3[C@@H](O)C[C@@]21C,inactive
3,CC(=O)OCC(=O)[C@@]1(O)[C@H](OC(C)=O)C[C@H]2[C@@H]3CCC4=CC(=O)C=C[C@]4(C)[C@@]3(F)[C@@H](O)C[C@@]21C,inactive
4,NS(=O)(=O)c1cc(C(=O)NN2C[C@H]3[C@H]4CCC(C4)[C@H]3C2)ccc1Cl,inactive
5,CO/N=C(/C(=O)N[C@@H]1C(=O)N2C(C(=O)O)=C(Cn3nnc(C)n3)CS[C@H]12)c1csc(N)n1,inactive
6,O=C1NC(c2ccccc2)(c2ccccc2)C(=O)N1COP(=O)(O)O,inactive
7,Cn1c(=O)c2c(ncn2CC(=O)O)n(C)c1=O,inactive
8,NS(=O)(=O)c1cc2c(cc1Cl)CN(C1CCCCC1)C2=O,inactive
9,CC(=O)Nc1ccc(S(=O)(=O)Nc2cc(C)on2)cc1,inactive
10,O=C(Oc1ccccc1)c1ccccc1O,inactive
11,Cc1ncc(CO)c(CO)c1O,inactive
12,Cc1sccc1Br,inactive
13,COc1ccc2c(c1)CCCC2=O,inactive
14,O=C(CCCCC(=O)Nc1c(I)cc(I)c(C(=O)O)c1I)Nc1c(I)cc(I)c(C(=O)O)c1I,inactive
15,C[N+](C)(CCOc1ccccc1)Cc1cccs1,inactive
16,O=C(CO)[C@@H](O)[C@H](O)[C@@H](O)CO,inactive
17,OC1(c2ccccc2)CCNCC1,inactive
18,CC(=O)c1cc2ccccc2s1,inactive
19,COc1cc(/C=C/C(N)=O)cc(OC)c1OC,inactive

row,Structure (SMILES),Potency
1,Cc1cccc(OCC(O)CNC(C)(C)C)c1C (centres undefined),inactive
2,CCCCCCn1c(=O)c2c(ncn2C)n(C)c1=O,inactive
3,COc1cc2nc(Cl)nc(N)c2cc1OC,inactive
4,CC[N+]1(CC)CCC(=C(c2ccccc2)c2ccccc2)C1C (centres undefined),inactive
5,Cc1cccc(C)c1NC(=O)c1cc(S(N)(=O)=O)c(Cl)cc1O,inactive
6,COc1ccc2nc(SCc3ncc(C)c(OC)c3C)[nH]c2c1,inactive
7,O=C1Nc2cc(Cl)ccc2Oc2ccccc21,inactive
8,COc1cc(C(=O)NC2CCCNC2)cc(OC)c1OC (centres undefined),inactive
9,O=C1[C@@H]2[C@H]3CC[C@H](C3)[C@@H]2C(=O)N1CCCCN1CCN(c2ncccn2)CC1,inactive
10,Cc1cc(C(C)(C)C)c(O)c(C(C)(C)C)c1,inactive
11,O=C(O)CNC(=O)CNC(=O)CNC(=O)CSC(=O)c1ccccc1,inactive
12,O=C(O)Cc1ccc(OCCNC[C@H](O)c2ccccc2)cc1,inactive
13,Nc1ccc2c(c1)CN1C(=O)c3ccccc3C1=N2,inactive
14,O=C(O)CCCC[P+](c1ccccc1)(c1ccccc1)c1ccccc1,inactive
15,CCOc1ccc(NS(=O)(=O)c2ccc(N)cc2)nn1,inactive
16,CCN1CCCC1CN (centres undefined),inactive
17,Cc1ccc(Cl)c(OCC(O)CNC(C)(C)C)c1 (centres undefined),inactive
18,CC1(C)O[C@@H]2C[C@H]3[C@@H]4C[C@H](F)C5=CC(=O)C=C[C@]5(C)[C@@]4(F)[C@@H](O)C[C@]3(C)[C@]2(C(=O)CO)O1,inactive

# Experiment: A High-Content qHTS Against Drug Library for the Identification of Small Molecules that Inhibit DYT1 Early Onset Primary Dystonia-Associated Cell Pathology (AID 1645839; calls by dose curve; note: potency is the fitted concentration of half-maximal effect)
# Conditions: HEK293 Flp-In EGFP-delE TorsinA, punctate imaging, 48 h; series mostly up to 46.1 µM
# Outline: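 Induced EGFP-delE TorsinA cells are imaged after 48 h of compound treatment. Punctate fusion-protein distribution gives the %pathology value, while nuclei counts flag toxicity. Wild-type EGFP-hTOR1A cells define the normal pattern.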
row,Structure (SMILES),Potency
1,OC1(c2ccc(Cl)c(C(F)(F)F)c2)CCN(CCCC(c2ccc(F)cc2)c2ccc(F)cc2)CC1,4.47 µM (active)
2,CCCC(=O)O[C@]1(C(=O)CC)CC[C@H]2[C@@H]3CCC4=CC(=O)CC[C@]4(C)[C@H]3[C@@H](O)C[C@@]21C,inactive
3,CC(=O)OCC(=O)[C@@]1(O)[C@H](OC(C)=O)C[C@H]2[C@@H]3CCC4=CC(=O)C=C[C@]4(C)[C@@]3(F)[C@@H](O)C[C@@]21C,inactive
4,NS(=O)(=O)c1cc(C(=O)NN2C[C@H]3[C@H]4CCC(C4)[C@H]3C2)ccc1Cl,inactive
5,CO/N=C(/C(=O)N[C@@H]1C(=O)N2C(C(=O)O)=C(Cn3nnc(C)n3)CS[C@H]12)c1csc(N)n1,inactive
6,O=C1NC(c2ccccc2)(c2ccccc2)C(=O)N1COP(=O)(O)O,inactive
7,Cn1c(=O)c2c(ncn2CC(=O)O)n(C)c1=O,inactive
8,NS(=O)(=O)c1cc2c(cc1Cl)CN(C1CCCCC1)C2=O,inactive
9,CC(=O)Nc1ccc(S(=O)(=O)Nc2cc(C)on2)cc1,inactive
10,O=C(Oc1ccccc1)c1ccccc1O,inactive
11,Cc1ncc(CO)c(CO)c1O,inactive
12,Cc1sccc1Br,inactive
13,COc1ccc2c(c1)CCCC2=O,inactive
14,O=C(CCCCC(=O)Nc1c(I)cc(I)c(C(=O)O)c1I)Nc1c(I)cc(I)c(C(=O)O)c1I,inactive
15,C[N+](C)(CCOc1ccccc1)Cc1cccs1,inactive
16,O=C(CO)[C@@H](O)[C@H](O)[C@@H](O)CO,inactive
17,OC1(c2ccccc2)CCNCC1,inactive
18,CC(=O)c1cc2ccccc2s1,inactive
19,COc1cc(/C=C/C(N)=O)cc(OC)c1OC,inactive

row,Structure (SMILES),Potency
1,Cc1cccc(OCC(O)CNC(C)(C)C)c1C (centres undefined),inactive
2,CCCCCCn1c(=O)c2c(ncn2C)n(C)c1=O,inactive
3,COc1cc2nc(Cl)nc(N)c2cc1OC,inactive
4,CC[N+]1(CC)CCC(=C(c2ccccc2)c2ccccc2)C1C (centres undefined),inactive
5,Cc1cccc(C)c1NC(=O)c1cc(S(N)(=O)=O)c(Cl)cc1O,inactive
6,COc1ccc2nc(SCc3ncc(C)c(OC)c3C)[nH]c2c1,inactive
7,O=C1Nc2cc(Cl)ccc2Oc2ccccc21,inactive
8,COc1cc(C(=O)NC2CCCNC2)cc(OC)c1OC (centres undefined),inactive
9,O=C1[C@@H]2[C@H]3CC[C@H](C3)[C@@H]2C(=O)N1CCCCN1CCN(c2ncccn2)CC1,inactive
10,Cc1cc(C(C)(C)C)c(O)c(C(C)(C)C)c1,inactive
11,O=C(O)CNC(=O)CNC(=O)CNC(=O)CSC(=O)c1ccccc1,inactive
12,O=C(O)Cc1ccc(OCCNC[C@H](O)c2ccccc2)cc1,inactive
13,Nc1ccc2c(c1)CN1C(=O)c3ccccc3C1=N2,inactive
14,O=C(O)CCCC[P+](c1ccccc1)(c1ccccc1)c1ccccc1,inactive
15,CCOc1ccc(NS(=O)(=O)c2ccc(N)cc2)nn1,inactive
16,CCN1CCCC1CN (centres undefined),inactive
17,Cc1ccc(Cl)c(OCC(O)CNC(C)(C)C)c1 (centres undefined),inactive
18,CC1(C)O[C@@H]2C[C@H]3[C@@H]4C[C@H](F)C5=CC(=O)C=C[C@]5(C)[C@@]4(F)[C@@H](O)C[C@]3(C)[C@]2(C(=O)CO)O1,inactive
